The text below walks through data of PubChem BioAssay (EPA / NIEHS).

What all share (details): mRNA level, 48 h; actives raise or lower the signal
Read-out in assay [1]: Cyclin Dependent Kinase Inhibitor 1A (CDKN1A), CDKN1A (gene 1026)
The assay is described as follows: LTEA_HepaRG_CDKN1A: Life Technologies and Expression Analysis (LTEA) Assay for Cyclin Dependent Kinase Inhibitor 1A (CDKN1A) using HepaRG (AID 2283450). The gist of the method:
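HepaRG, 48 h dosing, 8-pt half-log series from 100 uM top, 0.5% DMSO vehicle, duplicates. Readout: TaqMan qRT-PCR of CDKN1A transcript, housekeeping-normalized (ACTB, GAPDH, POLR2A). Up/down curve fit relative to DMSO.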

Read-out in assay [2]: Cyclin D1 (CCND1), CCND1 (gene 595)
In words: LTEA_HepaRG_CCND1: Life Technologies and Expression Analysis (LTEA) Assay for Cyclin D1 (CCND1) using HepaRG (AID 2283451).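 As to AC50: differentiated human HepaRG liver cells in serum-free induction medium; TaqMan qRT-PCR transcript level normalised to ACTB GAPDH and POLR2A housekeeping genes.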 In a few lines: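 qRT-PCR (Fluidigm 96.96 array) read-out of transcript level, housekeeping-normalized (ACTB/GAPDH/POLR2A). HepaRG cells, 48 h chemical exposure, 8-point half-log series from 100 uM, 0.5% DMSO vehicle; gain or loss relative to DMSO baseline.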

Read-out in assay [3]: catalase (CAT), CAT (gene 847)
In words: LTEA_HepaRG_CAT: Life Technologies and Expression Analysis (LTEA) Assay for catalase (CAT) using HepaRG (AID 2283452). In a few lines:
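Expression of CAT was quantified by TaqMan qRT-PCR with ACTB/GAPDH/POLR2A normalization after 48 h chemical exposure of HepaRG. Eight-point half-log series, top 100 uM, in 0.5% DMSO; gain or loss fitted against vehicle.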

Read-out in assay [4]: flavin-containing dimethylaniline monooxygenases 3 (FMO3), FMO3 (gene 2328)
The assay is described as follows: LTEA_HepaRG_FMO3: Life Technologies and Expression Analysis (LTEA) Assay for flavin-containing dimethylaniline monooxygenases 3 (FMO3) using HepaRG (AID 2283453).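 Also: differentiated human HepaRG liver cells in serum-free induction medium.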 The gist of the method: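 Eight-point concentration-response in serum-free HepaRG cultures (top 100 uM, 0.5% DMSO, 48 h). Read-out: FMO3 mRNA level normalized to three endogenous control genes, fitted bidirectionally versus vehicle.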

Read-out in assay [5]: Cytochrome P450 (CYP1A1), CYP1A1 (gene 1543)
In words: LTEA_HepaRG_CYP1A1: Life Technologies and Expression Analysis (LTEA) Assay for Cytochrome P450 (CYP1A1) using HepaRG (AID 2283454). The gist of the method:
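qRT-PCR read-out: CYP1A1 transcript normalized to three housekeeping genes, fitted bidirectionally against 0.5% DMSO vehicle baseline. Human HepaRG cells, 48 h chemical exposure, 8-point half-log series topping at 100 uM.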

Read-out in assay [6]: CFLAR gene, CFLAR (gene 8837)
In words: LTEA_HepaRG_CFLAR: Life Technologies and Expression Analysis (LTEA) Assay for CFLAR gene using HepaRG (AID 2283455). In a few lines: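 Transcript level by qRT-PCR (normalized to ACTB, GAPDH and POLR2A) after 48 h chemical exposure of HepaRG cells, top concentration 100 uM with half-log steps, 0.5% DMSO vehicle, duplicates; fitted bidirectionally against DMSO baseline.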

Read-out in assay [7]: Forkhead box O1 (FOXO1), FOXO1 (gene 2308)
In words: LTEA_HepaRG_FOXO1: Life Technologies and Expression Analysis (LTEA) Assay for Forkhead box O1 (FOXO1) using HepaRG (AID 2283456). In a few lines:
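FOXO1 transcript quantified by qRT-PCR after 48 h chemical exposure (top 100 uM, half-log steps, 0.5% DMSO) of HepaRG cells, housekeeping-normalized (ACTB/GAPDH/POLR2A). Changes fitted in both directions relative to vehicle.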

Read-out in assay [8]: growth arrest and DNA damage 45 (GADD45A), GADD45A (gene 1647)
In words: LTEA_HepaRG_GADD45A: Life Technologies and Expression Analysis (LTEA) Assay for growth arrest and DNA damage 45 (GADD45A) using HepaRG (AID 2283458). The gist of the method: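 HepaRG, 48 h exposure, 8 conc. (top 100 uM, half-log steps), 0.5% DMSO vehicle, duplicates. Read-out: qRT-PCR mRNA level, housekeeping-normalized (ACTB/GAPDH/POLR2A). Curves fit bidirectionally vs DMSO baseline.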

Read-out in assay [9]: ABC Transporter (ABCB1), ABCB1 (gene 5243)
The assay is described as follows: LTEA_HepaRG_ABCB1: Life Technologies and Expression Analysis (LTEA) Assay for ABC Transporter (ABCB1) using HepaRG (AID 2283460). The gist of the method: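 ABCB1 transcript level measured by TaqMan qRT-PCR against three housekeeping genes after 48 h chemical exposure of differentiated HepaRG cells. Top concentration 100 uM, half-log steps, eight points, 0.5% DMSO vehicle; bidirectional fit relative to DMSO.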

Read-out in assay [10]: ABC Transporter (ABCC3), ABCC3 (gene 8714)
In words: LTEA_HepaRG_ABCC3: Life Technologies and Expression Analysis (LTEA) Assay for ABC Transporter (ABCC3) using HepaRG (AID 2283462). In a few lines: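 qRT-PCR read-out of ABCC3 transcript, normalized to three housekeeping genes (ACTB, GAPDH, POLR2A), after 48 h chemical exposure of human HepaRG cells. Eight half-log concentrations, highest 100 uM, in 0.5% DMSO; gain or loss fitted relative to DMSO baseline.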

Read-out in assay [11]: ABC Transporter (ABCB11), ABCB11 (gene 8647)
In words: LTEA_HepaRG_ABCB11: Life Technologies and Expression Analysis (LTEA) Assay for ABC Transporter (ABCB11) using HepaRG (AID 2283463). In a few lines: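 ABCB11 transcript levels quantified by TaqMan qRT-PCR against three housekeeping genes after 48 h chemical exposure of HepaRG cultures. Concentrations up to 100 uM in half-log steps, 0.5% DMSO vehicle; both induction and suppression scored.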

Read-out in assay [12]: ABC Transporter (ABCC2), ABCC2 (gene 1244)
The assay is described as follows: LTEA_HepaRG_ABCC2: Life Technologies and Expression Analysis (LTEA) Assay for ABC Transporter (ABCC2) using HepaRG (AID 2283464). The gist of the method:
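qRT-PCR (TaqMan, Fluidigm array) read-out of ABCC2 mRNA, normalized to three housekeeping genes. Differentiated HepaRG cells were treated 48 h in serum-free induction medium with 8-point half-log series from 100 uM in 0.5% DMSO; curves fitted bidirectionally relative to DMSO.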

Read-out in assay [13]: Broad substrate specificity ATP-binding cassette transporter ABCG2 (Homo sapiens) (UniProt Q9UNQ0)
The assay is described as follows: LTEA_HepaRG_ABCG2: Life Technologies and Expression Analysis (LTEA) Assay for ABC Transporter (ABCG2) using HepaRG (AID 2283465). The gist of the method:
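ABCG2 transcript was quantified by TaqMan qRT-PCR against three housekeeping genes in HepaRG cells. Cells were treated in duplicate for 48 h across an 8-point half-log series up to 100 uM, with 0.5% DMSO vehicle. Gain or loss versus DMSO was fit.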

Read-out in assay [14]: ATP-citrate lyase (ACLY), ACLY (gene 47)
The assay is described as follows: LTEA_HepaRG_ACLY: Life Technologies and Expression Analysis (LTEA) Assay for ATP-citrate lyase (ACLY) using HepaRG (AID 2283466). The gist of the method: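 ACLY mRNA quantified by qRT-PCR on Fluidigm arrays against three housekeeping genes, after 48 h chemical treatment of HepaRG cells (top concentration 100 uM, half-log steps, 0.5% DMSO vehicle). Up- or down-regulation fitted relative to DMSO.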

Read-out in assay [15]: Alkaline Phosphatase, Placental (ALPP) gene, ALPP (gene 250)
The assay is described as follows: LTEA_HepaRG_ALPP: Life Technologies and Expression Analysis (LTEA) Assay for Alkaline Phosphatase, Placental (ALPP) gene using HepaRG (AID 2283468).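 Also: differentiated human HepaRG liver cells in serum-free induction medium.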 In a few lines: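 qRT-PCR readout of ALPP mRNA (Fluidigm TaqMan), normalized to ACTB/GAPDH/POLR2A, after 48 h chemical exposure of HepaRG cells; 8-point half-log series, top 100 uM, 0.5% DMSO vehicle. Bidirectional curve fit versus DMSO baseline.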

Read-out in assay [16]: Bcl-2 (BAD) gene, BAD (gene 572)
The assay is described as follows: LTEA_HepaRG_BAD: Life Technologies and Expression Analysis (LTEA) Assay for Bcl-2 (BAD) gene using HepaRG (AID 2283469). The gist of the method:
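Read-out: qRT-PCR of BAD mRNA, normalized to three housekeeping genes. Human HepaRG cultures got 48 h chemical exposure in 0.5% DMSO, duplicate eight-point half-log series topping at 100 uM. Gain or loss of signal fitted versus DMSO vehicle.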

Read-out in assay [17]: Peroxisomal acyl-coenzyme A oxidase 1 (ACOX1) gene, ACOX1 (gene 51)
In words: LTEA_HepaRG_ACOX1: Life Technologies and Expression Analysis (LTEA) Assay for Peroxisomal acyl-coenzyme A oxidase 1 (ACOX1) gene using HepaRG (AID 2283467). The gist of the method:
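ACOX1 transcript levels were quantified by TaqMan qRT-PCR against three housekeeping genes after 48 h chemical exposure of differentiated human HepaRG cells. Exposure used eight half-log steps topping at 100 uM, 0.5% DMSO vehicle, in duplicate. Bidirectional curve fits were made relative to DMSO.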

Active and inactive are the calls of the source. The calls were made as follows: active = hit-call score of the fitted dose curve at least 0.9, where 1 is the maximum; inactive = score below 0.9.

Chain of Broad substrate specificity ATP-binding cassette transporter ABCG2 (Homo sapiens) (Q9UNQ0 whole entry, looked up): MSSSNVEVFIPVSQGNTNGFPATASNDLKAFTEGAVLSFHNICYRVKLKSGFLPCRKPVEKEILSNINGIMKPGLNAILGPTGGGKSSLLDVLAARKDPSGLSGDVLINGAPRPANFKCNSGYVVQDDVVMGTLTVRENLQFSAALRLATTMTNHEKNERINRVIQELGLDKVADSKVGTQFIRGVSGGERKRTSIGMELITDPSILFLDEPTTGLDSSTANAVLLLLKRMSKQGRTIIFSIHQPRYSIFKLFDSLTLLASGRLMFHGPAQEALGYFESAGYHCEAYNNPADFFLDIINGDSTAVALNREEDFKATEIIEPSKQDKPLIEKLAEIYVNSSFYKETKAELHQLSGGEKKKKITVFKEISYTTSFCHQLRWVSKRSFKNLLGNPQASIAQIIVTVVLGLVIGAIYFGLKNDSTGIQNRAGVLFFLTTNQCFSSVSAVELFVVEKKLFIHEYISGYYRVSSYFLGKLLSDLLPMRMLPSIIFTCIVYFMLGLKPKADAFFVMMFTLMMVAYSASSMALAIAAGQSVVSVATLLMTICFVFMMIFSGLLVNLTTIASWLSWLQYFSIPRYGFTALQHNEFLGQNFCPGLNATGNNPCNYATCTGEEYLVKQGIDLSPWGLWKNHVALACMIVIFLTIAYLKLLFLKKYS

For the compound `COc1cc(C(=O)NC2CCN(C)CC2)ccc1Nc1ncc2c(n1)N(C1CCCC1)CC(F)(F)C(=O)N2C`, the result in assay [1] was inactive. Besides, the AC50 (usually the concentration at which the activity in the assay is half-maximal) in [2] is 46.5 µM (active); in assay [3] it was 15.3 µM (active); in assay [4] it was 12.6 µM (active); in [5] it was 2.11 µM (active); in [6], 14.4 µM (active); in assay [7], 11.5 µM (active). In addition, the AC50 is 4.65 µM (active) in [8]; 6.41 µM (active) in assay [9]; 46.5 µM (active) in assay [10]; 4.65 µM (active) in assay [11]; 21.5 µM (active) in [12]; 4.65 µM (active) in [13]. Further, the AC50 in assay [14] was 32.4 µM (active); in assay [15], 3.13 µM (active); in [16] it was 11.1 µM (active).

For the compound `O=C(O)Cc1cc(I)c(Oc2ccc(O)c(I)c2)c(I)c1`, the AC50 in assay [1] was 82.7 µM (active); in assay [2], 87.5 µM (active); in assay [3], 9.92 µM (active); in assay [4], 91.2 µM (active); in [7], 50 µM (active); in assay [8] it was 94.5 µM (active). Also, the AC50 in assay [11] is 20.2 µM (active); in assay [13] it was 73.1 µM (active); in [15], 76.9 µM (active). Further, the outcome in [5], in [6], in [9], in assay [10], in assay [12] and in assay [14] was inactive. In addition, the call in assay [16] was inactive.

`NCc1cccc(C2CCN(C(=O)c3ccc(C#Cc4ccccc4F)o3)CC2)c1`: the result in [1], in [2], in assay [7], in [10], in assay [13] and in assay [14] was inactive. The result in assay [17] and in assay [16] was inactive. Moreover, the AC50 in [3] is 50 µM (active); in assay [4] it was 82.7 µM (active); in assay [5], 12.7 µM (active); in assay [6] it was 89.9 µM (active); in assay [8], 78.9 µM (active); in assay [9], 50 µM (active). The AC50 was 78 µM (active) in [11], 90.6 µM (active) in assay [12] and 46.2 µM (active) in [15].
